Results filed as inconclusive are left out. Values without a mark were called inactive. Activity calls are given as the source filed them. The call rests on the fitted dose curve; in most records, active means well fitted inhibition curve with a large enough effect; inconclusive means small, poorly fitted or top-dose-only effect; inactive means flat fitted curve, though single readings scatter.

What all share (test): Cytotoxic Profiling of Annotated Libraries Using Quantitative High-Throughput Screening (AID 1296008); further: nearly all actives have a fitted effect of over 60% in size
Holding throughout (details): Five cell lines viability, CellTiter-Glo ATP luminescence, 48-72 h; max response: stronger effect = lower value

In one assay the test system is CRL-7250. In a few lines: (§1)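 Compounds were pin-transferred onto cells and incubated 48 or 72 hr at 37 degree Celsius, 95% humidity. CellTiter-Glo was added, plates sat 10 min at room temperature, then ATP-coupled luminescence was imaged as the viability read-out.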
The next assay concerns HEK293. In a few lines:
as §1

In a further assay the test system is HaCat. In a few lines:
as §1

The test system of another assay is KB-3-1. An outline of the steps:
as §1

The test system of another assay is NIH3T3. In a few lines:
as §1
On the % scale 0 is the no-effect control and ±100 the full control effect; potency means the concentration at half of the fitted maximal effect.

Turning to `COc1ccc(C(O)C(C)OC2OC(CO)C(O)C(O)C2O)cc1` (stereo not given), the max response with CRL-7250 is -9.11%; in the assay on HEK293, 0.525%; with HaCat, 1.16%; in the assay with NIH3T3 it was -2.23%. In addition, in the assay with KB-3-1, the result was inactive.
With `COc1cc2oc(-c3ccc(O)cc3O)cc2c(OC)c1CC=C(C)C`, the max response is -1.99% with CRL-7250; 3% in the assay with HEK293; -6.75% in the assay on HaCat; -1.08% in the assay with KB-3-1; 2.22% with NIH3T3.
For the compound `CC(=O)N1CCc2ccc(O)c(OC3OC(COC4OCC(O)(CO)C4O)C(O)C(O)C3O)c2C1Cc1ccc(O)cc1` (stereo not given), the max response in the assay on CRL-7250 was -12.6%; with HEK293, -5.03%; in the assay on HaCat, -0.476%; in the assay with KB-3-1, 3.16%; in the assay with NIH3T3 it was -4.18%.
As to `COC(=O)C1=C2Nc3ccccc3C23CCN2CCCC(C(C)O)(C1)C23` (stereo not given), the outcome with CRL-7250 was inactive. The max response in the assay on HEK293 was -3.43%; in the assay with HaCat, -21.7%; with KB-3-1, 6.23%; in the assay on NIH3T3 it was 1.02%.
Turning to `C=C(C)C1CC[C@]2(C(=O)O)CC[C@]3(C(=O)O)[C@H](CCC4[C@@]5(C)CC[C@H](O)C(C)(C)C5CC[C@]43C)C12` (stereo not given in full), the max response in the assay with CRL-7250 was -0.813%; in the assay on HEK293, -5.51%; with HaCat, -4.71%; with KB-3-1, -4.13%; with NIH3T3 it was -12.2%.
Take `CCOC(=O)c1cc(C#N)c(N2CCC(C(=O)NS(=O)(=O)Cc3ccccc3)CC2)nc1C`: the compound was classed as inactive in the assay with CRL-7250 and in the assay on KB-3-1. The figures for the max response with HEK293, in the assay on HaCat and in the assay on NIH3T3 were -0.212%, 2.62% and 4.98%, respectively.
With `C/C=C1\[C@H](O[C@@H]2O[C@H](CO)[C@@H](O)[C@H](O)[C@H]2O)OC=C(C(=O)OC)[C@H]1CC(=O)OC[C@H]1O[C@@H](OCCc2ccc(O)cc2)[C@H](O)[C@@H](O)[C@@H]1O`, the max response in the assay with CRL-7250 was -9.74%; in the assay on HEK293 it was 0.429%; in the assay on HaCat, -4.08%; in the assay on KB-3-1, 1.44%; in the assay with NIH3T3 it was -11.8%.
Consider `COc1ccc(CC2NCCc3c2[nH]c2ccc(C)cc32)cc1OC` (stereo not given), for which the max response with CRL-7250 was -17.7%; in the assay with HaCat it was -6.85%; in the assay with KB-3-1, -15.3%; in the assay with NIH3T3 it was -1.6%. Moreover, the Potency with HEK293 is 10.3 µM (active).
Consider `O=C(NOCC(O)CO)c1ccc(F)c(F)c1Nc1ccc(I)cc1F` (stereo not given), for which the values for the Potency in the assay on CRL-7250 and in the assay with NIH3T3 were 4.61 µM (active) and 1.84 µM (active), respectively. In addition, the figures for the max response with HEK293 and in the assay on HaCat were 2.15% and -79.3%, respectively. For the same compound, in the assay with KB-3-1, the result was inactive.
`C/C=C/C1=CC2=C(CO1)C(=O)C(C)(O)C(OC(=O)c1c(C)cc(OC)cc1O)C2` (stereo not given): the max response with CRL-7250 was -7.89%; in the assay on KB-3-1 it was 3.88%; in the assay with NIH3T3 it was -6.89%. Further, the Potency with HEK293 was 11.4 µM (active). Moreover, in the assay with HaCat, the result was inactive.
For the compound `C=C1CCC2C(C)(C(=O)O)CCCC2(C)C1CC/C(=C\CO)CO` (stereo not given), the max response with CRL-7250 was 0.544%; in the assay on HEK293, 2.54%; with HaCat it was -8.15%; in the assay on KB-3-1, 8.33%; in the assay on NIH3T3 it was 3.98%.
`CC(O)(CC(=O)O)CC(=O)OCc1ccc(O[C@@H]2O[C@H](CO)[C@@H](O)[C@H](O)[C@H]2O)cc1` (stereo not given in full): the result in the assay with CRL-7250 and with KB-3-1 was inactive. The results for the max response in the assay on HEK293, with HaCat and in the assay on NIH3T3 were -1.35%, 1.6% and -5.49%, respectively.
As for `O=C(O)c1cccc(S(=O)(=O)N2CCc3ccccc3C2)c1`, the max response is 0.0752% in the assay on CRL-7250; -4.38% with HEK293; -24.7% with HaCat; 0.457% in the assay on KB-3-1; -16.4% in the assay on NIH3T3.
On to `O=C1C=CC(O)(/C=C/C(=O)OC[C@H]2O[C@@H](Oc3ccc(O)cc3)[C@H](O)[C@@H](O)[C@@H]2O)C=C1`, for which the max response in the assay with CRL-7250 was 0.651%; with HEK293, -4.12%; in the assay on HaCat, 4.51%; with KB-3-1, -7.33%; in the assay on NIH3T3, -0.599%.
For the compound `Cc1ccccc1C#Cc1ccc(CCC(=O)O)cc1`, the max response with CRL-7250 is -3.17%; in the assay with HEK293, -13.9%; in the assay with HaCat, -15.6%; with KB-3-1, -11.6%; with NIH3T3, -10.2%.
Regarding `O=C(O)CC1CCC(c2ccc(-c3ccc4nc(C(=O)NCc5ccc(OC(F)(F)F)cc5)cn4c3)cc2)CC1` (stereo not given), the max response with CRL-7250 is 4.28%; in the assay on HEK293, -9.35%; with HaCat, -3.96%; with KB-3-1, -0.0408%; in the assay with NIH3T3, -0.598%.
On to `C[C@@H]1O[C@@H](O[C@H]2[C@H](OC(=O)[C@]34CCC(C)(C)C[C@H]3C3=CCC5[C@@]6(C)CC[C@H](O[C@@H]7O[C@H](C(=O)O)[C@@H](O)[C@H](O)[C@H]7O[C@@H]7O[C@H](CO)[C@H](O)[C@H](O)[C@H]7O)[C@@](C)(C=O)C6CC[C@@]5(C)[C@]3(C)C[C@H]4O)O[C@H](C)[C@H](O[C@@H]3O[C@H](C)[C@H](O)[C@H](O)[C@H]3O)[C@@H]2O)[C@H](O)[C@H](O)[C@H]1O[C@@H]1OC[C@@H](O)[C@H](O[C@@H]2O[C@H](CO)[C@@H](O)[C@H](O)[C@H]2O)[C@H]1O` (stereo not given in full), for which the max response in the assay with CRL-7250 was -5.26%; in the assay on HEK293, -75.9%; with HaCat it was -0.834%; with KB-3-1, 9.53%; in the assay on NIH3T3, 3.95%.
In the case of `CC1CCC2C(C(=O)O)=COC(O[C@@H]3O[C@H](CO)[C@@H](O)[C@H](O)[C@H]3O)C12` (stereo not given in full), the max response in the assay on CRL-7250 was -11.5%; in the assay on HEK293, -3.47%; in the assay on HaCat, -2.91%; with KB-3-1 it was -9.1%; in the assay on NIH3T3 it was -1.59%.
